mHTT-CaM PPI inh – mHTT-calmodulin interaction abrogation; P42858; AlphaScreen His-mHTT/GST-CaM binding, luminescence; inhibition, % at 15 µM; 190,000 tested, 3.6% active; AID 1671202;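 also: 0% = both proteins with DMSO and 100% = one protein alone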
Pf apPOL inh – Pf-apPOL DNA polymerase inhibition; 210,000 tested, 0.25% active; inhibition, % at 10 µM; Recombinant Pf-apPOL, molecular beacon fluorescence, 1.5 h
The depositor's hits bear a star; i = inactive; x = no result given. This is one part of a sample in which hits are shown more often than they occur. Rule as the data show it: active = inhibition above about 50%; inactive = the rest.

SMILES	mHTT-CaM PPI inh	Pf apPOL inh
CC12CCC3C(CC=C4CC(O)CCC43C)C1CC(=Cc1ccc(C(F)(F)F)cc1)C2=O (stereo not given)	19	1
NCC1(c2ccc3c(c2)OCCO3)CCOCC1	-8	106*
COc1ccc(C2(CN)CCOCC2)cc1OC	-2	-7
COc1cccc(CNC(=O)N2CCC3(C2)C(=O)N(C)c2ccc(OC)cc23)c1 (stereo not given)	0	4
C=C1C2CC3(C1O)C1CC4C5(C)CCC(O)C4(C1N(CC)C5)C3CC2=O (stereo not given)	x	-9
CC(C)C/C(=N\O)c1cn(C)c2ccccc12	i	x
CNC(=O)Oc1cc([N+](=O)[O-])cc2cccnc12	100*	-9
O=[N+]([O-])c1cc(S(=O)(=O)C(Cl)Cl)ccc1Cl	11	-4
O=c1[nH]c(O)c(C=C2C=Nc3ccc(OCc4ccccc4)cc32)c(=O)[nH]1	76*	-3
Fc1ccc2c(c1)[C@@H]1C=CC[C@@H]1[C@H](c1cccnc1)N2	17	x
Clc1ccc(CN2CCN(c3ccccc3)CC2)c(Cl)c1	26	-3
CCCCNC(=S)N1CC2CC(C1)c1cccc(=O)n1C2 (stereo not given)	-7	-6
O=c1oc2ccccc2c(O)c1C1c2cc(Cl)ccc2Oc2c1c(=O)oc1ccccc21 (stereo not given)	18	x
Cc1ccc(C2c3c(c4ccccc4oc3=O)Oc3c2c(=O)oc2ccccc32)o1	47	36
O=C1NC(=S)NC(=O)C1=Cc1c(Cl)cccc1Cl	x	32
O=C(c1nccs1)C1CCCN1 (stereo not given)	98*	x
CCOc1ccccc1N1CCN(Cc2ccc(F)c(F)c2)CC1	-5	3
COc1cc2c(cc1OC)-c1c(OC)c(OC)c([N+](=O)[O-])c3c1C(C2)N(C)CC3 (stereo not given)	57*	x
CN(C)CCC(=O)c1ccc(Cl)c(Cl)c1	100*	-2
N#Cc1c(Cl)c(Cl)nc(N2CCCNCC2)c1Cl	100*	-9
NCCc1cc(O)c(O)cc1O	31	x
Brc1ccc(C2C=C(c3cccnc3)Nc3nnnn32)cc1 (stereo not given)	20	-5
COC(=O)CC(O)(CCC(C)(C)O)C(=O)OC1C(OC)=CC23CCCN2CCc2cc4c(cc2C13)OCO4 (stereo not given)	x	-3
O=[N+]([O-])c1cc2c(cc1CNCCc1c[nH]c3ccccc13)OCO2	68*	-2
Cc1[nH]c2ccccc2c1CCN	100*	1
SMILES	mHTT-CaM PPI inh	Pf apPOL inh
Cc1ccc(-n2cccc2C=C2C(=O)NC(=O)NC2=O)cc1Cl	80*	4
COc1ccc(N2CCN(Cc3ccc(Cl)cc3Cl)CC2)cc1	61*	-5
COc1ccc(NC(=O)C2c3ccccc3C(=O)N3CCCCC23)c(OC)c1 (stereo not given)	0	-1
CN(C)C(=O)ON=C(N)c1ccc(C2SCCS2)cc1	x	-2
CN(C)c1ccc(C=C2CC3C4CCC5CCCCC5(C)C4CCC3(C)C2=O)cc1 (stereo not given)	-2	-12
COc1cc(CNCCc2c[nH]c3ccccc23)c([N+](=O)[O-])cc1OC	14	-1
CN1C2CCC1CC(N=Cc1ccccc1)C2 (stereo not given)	x	-6
Cc1cc(OC(NC(=O)c2ccccc2)C(Cl)(Cl)Cl)nc(C(C)C)n1 (stereo not given)	-1	-6
Clc1cc2nonc2c2nonc12	-1	x
COc1ccccc1CCNCc1cc(OC)c2c(c1)OCO2	89*	-7
CCN(CC)C(=O)c1ccc2c(c1)C1C=CCC1C(c1ccc([N+](=O)[O-])cc1)N2 (stereo not given)	70*	-2
O=C1OC(c2cncc(Br)c2)=N/C1=C/c1ccc(Cl)cc1Cl	-1	-2
O=Cc1cn(Cc2ccc([N+](=O)[O-])cc2)c2ccccc12	21	-1
CCN1CC2(C)CCC(O)C34C5CC6C(OC)CC(O)(C(CC23)C14)C5C6O (stereo not given)	x	4
CC(C)n1[nH]c(=O)c2c1NC(=O)CSC2c1ccc(F)cc1 (stereo not given)	-7	-1
COc1ccc(/C=C/[N+](=O)[O-])cc1Br	67*	-2
COc1cccc(C=C2Oc3cc(OC(=O)N(C)C)ccc3C2=O)c1	11	0
COCC(=O)N1CCC2(C1)C(=O)N(C)c1ccc(OC)cc12 (stereo not given)	1	-1
COc1ccccc1N1CCN(C(=O)C(O)(c2ccccc2)c2ccccc2)CC1	82*	-13
COc1cc(C=C2CC3C4CCC5CC(O)CCC5(C)C4CCC3(C)C2=O)ccc1OC(F)F (stereo not given)	14	0
Cc1ccc(N/C(N)=N/[N+](=O)[O-])cc1NC(=O)c1ccc([N+](=O)[O-])cc1	i	-3
Cn1cc(C(=O)NCc2cccs2)c2cccnc21	2	-2
COc1ccc2c(c1)C1(CCN(S(=O)(=O)c3ccc4c(c3)oc(=O)n4C)C1)C(=O)N2 (stereo not given)	11	-7
O=c1oc2ccccc2c(O)c1C(c1cc(Cl)ccc1O)c1c(O)c2ccccc2oc1=O	1	4
Brc1ccc2c(c1)C1C=CCC1C(c1cccnc1)N2 (stereo not given)	85*	-4
SMILES	mHTT-CaM PPI inh	Pf apPOL inh
O=C1C2CCCN2C(c2cccnc2)N1c1ccc(Cl)c(Cl)c1 (stereo not given)	21	-2
COc1ccc(NC(=O)c2nc(C)n(C3CCN(C)CC3)c2C)c(OC)c1	21	59*
CN1CCN(Cc2ccc(Cl)nc2)/C1=C(/C(Cl)=C(Cl)Cl)[N+](=O)[O-]	7	-5
OC(CN(Cc1ccccc1)Cc1ccccc1)c1ccc2cc[nH]c2c1 (stereo not given)	68*	3
COc1ccc(N=Cc2cc3c(cc2O)OC(N)=C(C#N)C3c2ccco2)cc1 (stereo not given)	71*	-3
O=C(c1ccc2c(c1)ncn2-c1ccc(OCc2ccccc2)cc1)N1CCC2(CC1)OCCO2	52*	-6
CN(C)c1ccc(/C=C/[N+](=O)[O-])cc1Br	21	3
O=C(c1ccc2c(c1)OCO2)N1CC2CC(C1)c1cccc(=O)n1C2 (stereo not given)	-4	-7
O=C1c2ccccc2C(=O)c2ccccc21	x	3
CN(C)c1ccc(CN2CCN(c3ccccc3Cl)CC2)cc1	53*	-8
O=C(NC(O)C(Cl)(Cl)Cl)c1ccc(F)cc1 (stereo not given)	-2	-6
COc1ccc(OC)c(NC(=O)c2nc(C)n(C3CCN(C)CC3)c2C)c1	27	-5
CCOc1ccccc1N1CCN(Cc2ccc(F)c(Br)c2)CC1	68*	-1
O=C(O)C1N=C2CC=CCC2N1 (stereo not given)	-7	x
CCOc1ccc(C(=O)CN2CCOCC2)cc1	3	10
CCN(CC)C(=O)c1ccc(NC(=O)c2ncn[nH]2)cc1	21	1

Bioassay records deposited in PubChem by University of Kansas High Throughput Screening Laboratory.
